Results taken from PubChem BioAssay (EPA / NIEHS).
Calls of active or inactive are those of the source. How the source made its calls: active means hit-call score of the fitted dose curve at least 0.9, where 1 is the maximum; inactive means score below 0.9.

Tests used:
[1] = APR_HepG2_CellCycleArrest_24hr: Apredica 24-hour HepG2 Assay for Cell Cycle Arrest (AID 2282905); conditions: imaging, actives raise or lower the signal;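 further: cell cycle arrest scored as ratio of 2N to 4N nuclear DNA content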
How it was run: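 Compounds (0.39 to 200 uM, final DMSO 0.5% v/v) are applied to HepG2 cells for 24 hours; cells are then fixed, permeabilized and nuclei labeled with Hoechst 33342. Automated imaging measures DNA content, and activity is fitted in both directions against DMSO.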

[2] = APR_HepG2_NuclearSize_24hr: Apredica 24-hour HepG2 Assay for Nuclear Size (AID 2282907); conditions: high-content imaging, actives raise or lower the signal
How it was run: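 Nuclear size is measured by fluorescence high-content imaging of Hoechst-labelled HepG2 nuclei after 24 hr of treatment (0.39–200 uM, 0.5% DMSO). Cells are fixed in 3.7% formaldehyde before staining, and DMSO serves as the baseline for bidirectional curve fitting.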

[3] = APR_HepG2_CellLoss_24hr: Apredica 24-hour HepG2 Assay for Cell Loss (AID 2282908); conditions: high-content imaging
How it was run: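 Nuclear count serves as the viability measure: treated cells are fixed, permeabilized and labelled with Hoechst 33342, and six images per well are analysed to identify valid nuclei. Doses span 0.39–200 uM, and activity in either direction is scored against DMSO.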

[4] = APR_HepG2_MicrotubuleCSK_24hr: Apredica 24-hour HepG2 Assay for Microtubule CSK Stabilty (AID 2282909); conditions: HepG2 microtubule cytoskeleton imaging, actives raise or lower the signal
How it was run: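 Compounds were applied to HepG2 cells for 24 hours across 0.39–200 uM in duplicate, with final DMSO at 0.5% v/v. Fixed, permeabilized cells were labeled for alpha-tubulin and nuclei, and tubulin fluorescence was quantified by imaging, fitted bidirectionally against DMSO.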

[5] = APR_HepG2_MitoticArrest_24hr: Apredica 24-hour HepG2 Assay for Mitotic Arrest (AID 2282910); conditions: high-content imaging, actives raise or lower the signal
How it was run: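 Treatment lasted 24 hr in the human HepG2 line at 0.39–200 uM, solvent held at 0.5% DMSO. Fixed cells were stained with Hoechst 33342 and anti-phospho-histone H3, imaged at 20x, and analysed by gain- or loss-of-signal fitting against DMSO.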

[6] = APR_HepG2_MitoMembPot_24hr: Apredica 24-hour HepG2 Assay for Mitochondrial Membrane Potential (AID 2282911); conditions: imaging, actives raise or lower the signal
How it was run: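 HepG2, 24 hr dosing, 10 concentrations 0.39–200 uM, 0.5% DMSO final. Live-cell MitoTracker Red CMXRos 250 nM 30 min, then 3.7% formaldehyde fix. HCS fluorescence imaging, 20x; bidirectional fit vs DMSO baseline.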

[7] = APR_HepG2_MitoMass_24hr: Apredica 24-hour HepG2 Assay for Mitochondrial Mass (AID 2282912); conditions: high-content imaging, actives raise or lower the signal
How it was run: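 After 24 hr of treatment at 0.39 to 200 uM, HepG2 cells take up 250 nM MitoTracker Red CMXRos for 30 min and are then fixed with 3.7% formaldehyde. Per-well images are quantified, and any change in either direction is scored against solvent.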

[8] = APR_HepG2_p53Act_24hr: Apredica 24-hour HepG2 Assay for p53 Activation (AID 2282913); conditions: high-content imaging, actives raise or lower the signal;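 further: p53 protein immunofluorescence averaged per cell in HepG2 with Hoechst nuclei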
How it was run: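 Read-out: Cy5 immunofluorescence for p53 in fixed, permeabilized HepG2, imaged by HCS with Hoechst-defined nuclei. Dosing was 24 hr at 0.39–200 uM in 0.5% DMSO. Curves were fitted bidirectionally relative to DMSO.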

[9] = APR_HepG2_CellCycleArrest_72hr: Apredica 72-hour HepG2 Assay for Cell Cycle Arrest (AID 2282914); conditions: high-content imaging, actives raise or lower the signal
How it was run: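 HepG2, 72 hr exposure, 10-point 0.39–200 uM, duplicate, 0.5% DMSO final. Fix 3.7% formaldehyde 30 min RT, Triton X-100 0.5%, Hoechst 33342 2 ug/mL. ArrayScan 20x, six fields/well; DNA content per nucleus; bidirectional fit vs DMSO.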

[10] = APR_HepG2_CellLoss_72hr: Apredica 72-hour HepG2 Assay for Cell Loss (AID 2282915); conditions: high-content imaging
How it was run: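 HepG2 cells were exposed for 72 hr to compounds at 0.39–200 uM (ten concentrations, duplicate) in 0.5% v/v final DMSO. Nuclei were stained with Hoechst 33342 after 3.7% formaldehyde fixation, imaged at 20x, and counted; fits bidirectional versus DMSO.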

[11] = APR_HepG2_P-H2AX_72hr: Apredica 72-hour HepG2 Assay for H2AX Phosphorylation (AID 2282916); conditions: imaging, actives raise or lower the signal;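 further: phospho-histone H2A.x immunostain intensity per cell marking DNA damage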
How it was run: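 Human hepatoma HepG2 cells are dosed across ten concentrations (0.39 to 200 uM, 0.5% v/v DMSO) and incubated 72 hr. Phospho-histone H2A.x is then detected by antibody staining alongside c-Jun and Hoechst, and quantified by automated fluorescence imaging.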

[12] = APR_HepG2_MitoMembPot_72hr: Apredica 72-hour HepG2 Assay for Mitochondrial Membrane Potential (AID 2282917); conditions: imaging, actives raise or lower the signal
How it was run: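 HepG2 cells exposed 72 h to compounds at 0.39–200 uM (0.5% v/v DMSO, duplicates); MitoTracker Red CMXRos 250 nM loaded 30 min before 3.7% formaldehyde fixation, imaged by HCS fluorescence. Bidirectional fit versus DMSO.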

[13] = APR_HepG2_MitoticArrest_72hr: Apredica 72-hour HepG2 Assay for Mitotic Arrest (AID 2282918); conditions: high-content imaging, actives raise or lower the signal
How it was run: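 HepG2, 72 hr exposure, 0.39–200 uM in duplicate, 0.5% v/v DMSO final. Formaldehyde-fixed, Triton-permeabilized, anti-phospho-histone H3/FITC plus Hoechst. ArrayScan imaging at 20x; curves fit bidirectionally against DMSO baseline.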

[14] = APR_HepG2_MicrotubuleCSK_72hr: Apredica 72-hour HepG2 Assay for Microtubule CSK Stabilty (AID 2282919); conditions: HepG2 microtubule cytoskeleton, high-content imaging, actives raise or lower the signal
How it was run: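 Ten-point dosing (0.39–200 uM, 0.5% DMSO) of HepG2 for 72 hr, with taxol as the cytoskeletal positive control. The cells were formaldehyde-fixed and then stained with alpha-tubulin/Cy5 and Hoechst. Imaging at 20x used a −2 um Z offset for tubulin.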

[15] = APR_HepG2_P-H2AX_24hr: Apredica 24-hour HepG2 Assay for H2AX Phosphorylation (AID 2282920); conditions: high-content imaging, actives raise or lower the signal
How it was run: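 HCS fluorescence imaging of phospho-H2A.x immunostain (with Hoechst 33342 nuclear counterstain) in HepG2 after 24 hr compound exposure; 10 concentrations, 0.39–200 uM, duplicate wells, 0.5% v/v DMSO. Gain or loss of signal fitted relative to DMSO baseline.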

[16] = APR_HepG2_StressKinase_72hr: Apredica 72-hour HepG2 Assay for Stress Kinase (AID 2282921); conditions: HepG2 stress kinase (phospho-c-Jun) imaging, actives raise or lower the signal
How it was run: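 After a 72 h compound treatment spanning 0.39 to 200 uM, formaldehyde-fixed cells are labelled for phosphorylated c-Jun and nuclei, imaged by automated fluorescence microscopy, and activity is fitted in both directions relative to DMSO controls.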

[17] = APR_HepG2_StressKinase_24hr: Apredica 24-hour HepG2 Assay for Stress Kinase (AID 2282922); conditions: HepG2 stress kinase (phospho-c-Jun) imaging, actives raise or lower the signal
How it was run: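 After 24 hr compound treatment (up to 200 uM, final DMSO 0.5% v/v), HepG2 cells are fixed and multiplex-labeled; phospho-c-Jun intensity is captured by high-content fluorescence imaging and analyzed relative to DMSO.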

[18] = APR_HepG2_p53Act_72hr: Apredica 72-hour HepG2 Assay for p53 Activation (AID 2282923); conditions: high-content imaging, actives raise or lower the signal;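 further: average cellular p53 protein immunofluorescence intensity in HepG2 cells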
How it was run: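 Imaging-based endpoint: after 72 hr compound exposure (up to 200 uM, 0.5% DMSO), fixed and permeabilized monolayers were labelled with anti-p53 antibody and imaged; signal change in either direction was fitted relative to DMSO controls.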

[19] = APR_HepG2_MitoMass_72hr: Apredica 72-hour HepG2 Assay for Mitochondrial Mass (AID 2282924); conditions: high-content imaging, actives raise or lower the signal;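 further: MitoTracker Red CMXRos stain intensity per cell imaged as mitochondrial mass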
How it was run: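 Steps: treat HepG2 72 hr (0.39–200 uM, duplicate wells); load MitoTracker Red CMXRos, 250 nM, 30 min; fix with 3.7% formaldehyde, permeabilise with 0.5% Triton X-100; capture images, nuclei via Hoechst 33342; fit bidirectionally against DMSO.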

[20] = APR_HepG2_NuclearSize_72hr: Apredica 72-hour HepG2 Assay for Nuclear Size (AID 2282925); conditions: high-content imaging, actives raise or lower the signal
How it was run: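 Compounds (0.39–200 uM, final DMSO 0.5%) were applied to HepG2 for 72 hr. Cells were then formaldehyde-fixed, permeabilized and labelled with Hoechst 33342. Nuclear diameter was quantified from six images per well.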

Measured: AC50

Cc1oc2c(NC(=O)c3c(Cl)cccc3Cl)cccc2c1C(C)(C)O
inactive: all assays above

Cc1cn([C@H]2C[C@H](N=[N+]=[N-])[C@@H](CO)O2)c(=O)[nH]c1=O
active: [9] 46.3 µM
inactive: all other assays above

Cc1ncc(CO)c(CO)c1O
inactive: all assays above

CCCOC(=O)c1cc(O)c(O)c(O)c1
active: [8] 38.1 µM | [9] 46.2 µM | [10] 8.44 µM | [18] 38.8 µM
inactive: all other assays above

CC1(C)NC(=O)N(c2ccc([N+](=O)[O-])c(C(F)(F)F)c2)C1=O
active: [10] 38.6 µM
inactive: all other assays above

CC(C)(C)c1csc(-c2cc3cc(OCc4ccccc4CC(=O)O)ccc3o2)n1
inactive: all assays above
